Screening results from PubChem BioAssay.
In the library only some 0.56% were active in any assay of this set; here they are far more common.
EPAC2 antagonist: qHTS for Antagonist of cAMP-regulated guanine nucleotide exchange factor 2 (EPAC2): primary screen; Potency, µM (series often up to 114 µM), for the others: top-dose activity, negative = inhibition, most hits filed as inhibitors; EPAC2 GEF exchange of Rap1B-BODIPY-GDP, fluorescence; Rap guanine nucleotide exchange factor 4 (Homo sapiens), Q8WZA2; hit rate 0.18% among 360,000; further: potency means the concentration at half of the fitted maximal effect; on the % scale 0 is the no-effect control and ±100 the full control effect; nearly all actives have a fitted effect of over 45% in size
Target sequence (Q8WZA2 whole entry, looked up): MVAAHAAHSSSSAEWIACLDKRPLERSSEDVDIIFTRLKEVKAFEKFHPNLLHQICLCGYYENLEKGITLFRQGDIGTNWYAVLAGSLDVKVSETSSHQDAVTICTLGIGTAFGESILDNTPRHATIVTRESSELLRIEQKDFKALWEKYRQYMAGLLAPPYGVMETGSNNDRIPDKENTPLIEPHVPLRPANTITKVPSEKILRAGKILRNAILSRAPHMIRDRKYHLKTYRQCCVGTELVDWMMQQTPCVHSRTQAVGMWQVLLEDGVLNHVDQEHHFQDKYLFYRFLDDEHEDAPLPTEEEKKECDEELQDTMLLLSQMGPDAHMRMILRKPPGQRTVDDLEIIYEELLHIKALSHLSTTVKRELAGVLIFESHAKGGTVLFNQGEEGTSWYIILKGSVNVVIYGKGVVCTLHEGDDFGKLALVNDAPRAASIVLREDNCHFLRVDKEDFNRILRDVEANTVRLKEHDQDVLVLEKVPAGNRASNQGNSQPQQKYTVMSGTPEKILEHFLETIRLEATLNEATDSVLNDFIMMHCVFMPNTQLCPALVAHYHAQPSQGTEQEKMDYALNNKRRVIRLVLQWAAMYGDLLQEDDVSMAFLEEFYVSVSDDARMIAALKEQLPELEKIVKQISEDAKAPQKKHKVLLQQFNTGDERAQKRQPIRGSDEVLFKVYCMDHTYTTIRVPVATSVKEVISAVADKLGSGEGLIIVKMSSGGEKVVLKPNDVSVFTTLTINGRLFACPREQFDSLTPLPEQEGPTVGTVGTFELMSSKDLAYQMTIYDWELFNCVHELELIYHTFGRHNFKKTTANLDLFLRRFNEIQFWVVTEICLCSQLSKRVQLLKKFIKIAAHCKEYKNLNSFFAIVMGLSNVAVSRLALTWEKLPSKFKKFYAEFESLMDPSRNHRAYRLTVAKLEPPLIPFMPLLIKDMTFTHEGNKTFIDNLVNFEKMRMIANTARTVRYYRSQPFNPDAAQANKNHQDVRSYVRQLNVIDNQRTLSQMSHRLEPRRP
USP1 inh: Inhibitors of USP1/UAF1: Primary Screen | Ubiquitin carboxyl-terminal hydrolase 1 (Homo sapiens), O94782 | recombinant USP1/UAF1, Ub-Rhodamine cleavage fluorescence | Potency, µM (series often up to 57.1 µM), for inactives: top-dose activity change, negative = inhibition, hits mostly inhibitors | hit rate 0.23% among 390,000 | AID 743255, 2014; further: potency means the concentration at half of the fitted maximal effect; on the % scale 0 is the no-effect control and ±100 the full control effect; nearly all actives have a fitted effect of over 60% in size
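High-throughput fluorogenic screen: 1nM USP1/UAF1 complex, Ub-Rho substrate 150nM final, 50mM HEPES pH 7.8 with 0.5mM EDTA, 0.1 mg/ml BSA, 1mM TCEP and 0.01% Tween-20.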
EPAC1 agonist: qHTS for Agonist of cAMP-regulated guanine nucleotide exchange factor 3 (EPAC1): primary screen; EPAC1 agonist qHTS, biochemical assay; response scale: 100% = response to 6.5 mM cAMP; Rap guanine nucleotide exchange factor 3 (Homo sapiens), O95398; hit rate 0.073% among 360,000; Potency, µM (titrated, usually from 154 µM), inactives show at the top dose activation, most hits filed as activators; AID 720707, 2013; further: potency means the concentration at half of the fitted maximal effect; nearly all actives have a fitted effect of over 60% in size
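Normalized to 6.5 mM cAMP, activity reflects EPAC1-catalysed release of BODIPY-GDP from Rap1B, followed kinetically over 30 min at 480 nm excitation, 540 nm emission. Reaction contained 100 nM EPAC1, 250 nM Rap1B-BODIPY-GDP, 50 uM GDP.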
EPAC2 ag: qHTS for Agonist of cAMP-regulated guanine nucleotide exchange factor 4 (EPAC2): primary screen | hit rate 0.079% among 360,000 | AID 720711, 2013 | Potency, µM (doses to about 154 µM), without a hit: at the highest dose activation, usual class: activators | EPAC2 activation, biochemical qHTS; response scale: 100% = 6.5 mM cAMP response; further: potency means the concentration at half of the fitted maximal effect; nearly all actives have a fitted effect of over 50% in size
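Each well held 100 nM EPAC2, 250 nM RAP1B-BODIPY-GDP and 50 uM GDP. Fluorescence, read at 5-min intervals to 30 min, was referenced to a 6.5 mM cAMP positive control.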
LDHA block: qHTS assay for inhibitors of human lactate dehydrogenase. purified LDHA, NADH/diaphorase-resazurin fluorescence; stronger effect = lower value. activity change, % (values are at about 110 or 230 µM). hit rate 0.15% among 480,000; in the data active means activity change below about -30%; inconclusive means mostly about -25% to -30%;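 further: plate controls were DMSO wells for no effect and wells without enzyme for full effect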
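Enzyme activity of human lactate dehydrogenase 5 (2 nM; 0.06 mM NADH, 0.2 mM pyruvate, 5 min, RT) is measured via a resazurin/diaphorase fluorescence readout of residual NADH.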
EPAC1 antag: qHTS for Antagonist of cAMP-regulated guanine nucleotide exchange factor 3 (EPAC1): primary screen; hit rate 0.14% among 360,000; Potency, µM (titrated, usually from 115 µM), without a hit: top-dose activity change, negative = inhibition, hits mostly inhibitors; Rap guanine nucleotide exchange factor 3 (Homo sapiens), O95398; EPAC1 GEF assay, Rap1b-BODIPY-GDP exchange fluorescence; AID 720709, 2013;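 further: potency means the concentration at half of the fitted maximal effect; plate controls were vehicle for no effect and positive control for full effect; nearly all actives have a fitted effect of over 50% in size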
Active calls of the source: *. Unless noted, the call rests on the fitted dose curve; in most records, active means well fitted curve in the direction sought with a large enough effect; inconclusive means small, poorly fitted or top-dose-only effect, or another doubt; inactive means no such curve, though single readings can be large; an effect the other way counts as inactive or inconclusive.

For CCOC(=O)C1CCN(S(=O)(=O)c2ccc(N3CCCCS3(=O)=O)cc2)CC1 the results were USP1 inh -26% and LDHA block -3.
CS(=O)(=O)N1CCN(C2C3CC4CC(C3)CC2C4)CC1 (stereo unspecified) was read as EPAC2 antagonist 1%, USP1 inh -13%, EPAC1 agonist 6%, EPAC2 ag 12%, LDHA block -32* and EPAC1 antag -8%.
Screening CCCc1cc(=O)oc2cc(C)cc(OCC(=O)C(C)(C)C)c12 returned LDHA block 6.
O=C(CN1CCCC1)Nc1ccccc1Sc1ccccc1 was read as EPAC2 antagonist inconclusive, USP1 inh -21%, EPAC1 agonist 0%, EPAC2 ag 2%, LDHA block -3 and EPAC1 antag -6%.
For COc1cccc(CN2CC(O)=C(c3nc(-c4ccc(Cl)cc4)cs3)C2=N)c1 the results were EPAC2 antagonist 10%, USP1 inh -12%, EPAC1 agonist -14%, EPAC2 ag 6.3µM*, LDHA block -3 and EPAC1 antag 2%.
Screening O=C(c1cccs1)N1C[C@@H](O)[C@H](n2cc(C3CC3)nn2)C[C@@H]1c1ccc(Cl)cc1 returned EPAC2 antagonist 4%, USP1 inh -17%, EPAC1 agonist -5%, EPAC2 ag -7%, LDHA block -2 and EPAC1 antag 0%.
`COc1nc(Oc2ccc(=O)[nH]n2)nc(N2CCOCC2)n1` gave EPAC2 antagonist -1%, USP1 inh 5%, EPAC1 agonist -5%, EPAC2 ag 8%, LDHA block 0 and EPAC1 antag 9%.
Cc1ccc(S(=O)(=O)Nc2ccc(Nc3nccn4c(-c5ccccc5Oc5ccccc5)cnc34)cc2)cc1 was read as EPAC2 antagonist -13%, EPAC1 agonist -2%, EPAC2 ag 3%, LDHA block -10 and EPAC1 antag 0%.
`O=C(CN(Cc1ccccc1Cl)C(=O)CNS(=O)(=O)c1ccc(F)cc1)NCC1CCCO1` (stereo unspecified) gave EPAC2 antagonist 16%, USP1 inh 1%, EPAC1 agonist -4%, EPAC2 ag 10%, LDHA block -6 and EPAC1 antag -18%.
`O=C1Nc2ccccc2/C1=N\N=C\c1ccc(O)c(O)c1` gave EPAC2 antagonist -16%, USP1 inh -3%, EPAC1 agonist 2%, EPAC2 ag -9%, LDHA block 18 and EPAC1 antag 40µM*.
Screening COc1ccccc1-c1nnc(SCC2CCOCO2)n1-c1ccccc1 (stereo unspecified) returned LDHA block -1.
COc1ccc(C=C2C(=O)OC(C)(C)OC2=O)cc1OC was read as EPAC2 antagonist 2%, USP1 inh -15%, EPAC1 agonist -7%, EPAC2 ag 1%, LDHA block 2 and EPAC1 antag -6%.
Screening CCCn1cc(CN2CCC(n3nccc3NC(=O)CCOc3ccccc3)CC2)c(C)n1 returned EPAC2 antagonist -3%, USP1 inh -15%, EPAC1 agonist -2%, EPAC2 ag -4%, LDHA block -2 and EPAC1 antag -7%.
Brc1cccc[n+]1CCCC[n+]1ccccc1Br was read as LDHA block -62*.
For COc1ccc(C(=O)NC(NC(=S)Nc2ccc(S(N)(=O)=O)cc2)C(Cl)(Cl)Cl)cc1 (stereo unspecified) the results were EPAC2 antagonist -15%, USP1 inh -9%, EPAC1 agonist 21%, EPAC2 ag 21%, LDHA block -34* and EPAC1 antag -13%.
For CCN1CCN(C(=O)c2cnc(N3CCOCC3)c3ccccc23)CC1 the results were LDHA block -1.
COc1ccc([N+](=O)[O-])cc1NC(=S)Nc1ccccc1 was read as EPAC2 antagonist 6%, USP1 inh -26%, EPAC1 agonist 0%, EPAC2 ag 7.9µM*, LDHA block -4 and EPAC1 antag -2%.
Screening COc1ccc(C(NC(C)=O)c2cc(Cl)c3cccnc3c2O)cc1 (stereo unspecified) returned EPAC2 antagonist inconclusive, USP1 inh -11%, EPAC1 agonist 21%, EPAC2 ag 16%, LDHA block 6 and EPAC1 antag 4%.
For O=C(/C=C/c1cccc(O)c1)c1ccc(F)c(Cl)c1 the results were LDHA block 5.
Screening COc1cc2nc(-c3ccc(C)cc3)oc(=O)c2cc1OC returned LDHA block -30*.
Screening COc1ccc(C2C(C(=O)c3cccs3)=C(O)C(=O)N2c2nncs2)cc1 (stereo unspecified) returned EPAC2 antagonist 18%, USP1 inh 2µM*, EPAC1 agonist -7%, EPAC2 ag -21%, LDHA block -6 and EPAC1 antag -10%.
COc1ccc(CN2CCN(C(C)C(=O)N(C)Cc3cccc(F)c3)CC2)cc1OC (stereo unspecified) was read as EPAC2 antagonist -4%, USP1 inh 2%, EPAC1 agonist 1%, EPAC2 ag 4%, LDHA block -34* and EPAC1 antag -27%.
For CC(=O)Nc1ccc(Nc2c3c4c(cccc4n(C)c2=O)C(=O)c2ccccc2-3)cc1 the results were EPAC2 antagonist 11%, USP1 inh inconclusive, EPAC1 agonist inconclusive, EPAC2 ag 112µM*, LDHA block 2 and EPAC1 antag 35%.
`NNS(=O)(=O)c1ccc2c(c1)Cc1cc(S(=O)(=O)NN)ccc1-2` gave EPAC2 antagonist 8%, USP1 inh -31%, EPAC1 agonist 2%, EPAC2 ag 20%, LDHA block -35* and EPAC1 antag inconclusive.
O=C(NCCNC(=O)c1cc2ccccc2[nH]1)C(=O)NC1CCCCCC1 was read as LDHA block -5.
`CC(C)CCN1C(=O)c2cccc3c(N)ccc(c23)C1=O` gave EPAC2 antagonist 38%, USP1 inh inconclusive, EPAC1 agonist 71µM*, EPAC2 ag inconclusive, LDHA block 0 and EPAC1 antag 25%.
Cc1ccc(NCC(=O)N2CCN(S(C)(=O)=O)CC2)cc1F was read as LDHA block -1.
